Source: PubChem BioAssay (NCI)
“And” between values parts separate entries of the source, which are not always exact repeats. Equal entries are not always repeated. Compounds without any hit were thinned out: in the full panel of roughly 79,000, 15% have a hit. A number with no mark means an inactive call. The source made the active and inactive calls. Cut-off read from the data, not from the text of the source: active = growth inhibition above about 70%; inactive = the rest.

Assay: NCI Yeast Anticancer Drug Screen. Data for the sgs1 mgt1 strain (AID 161);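 note: 0% = growth of cultures given vehicle only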
Settings: S. cerevisiae sgs1 mgt1 strain, stronger effect = higher value
Method: Growth inhibition of yeast strains with defined genetic alterations is measured as a screen for potential anti-cancer activity. Selected strains with alterations in DNA damage repair or cell cycle control were exposed to compounds and growth inhibition was measured relative to vehicle treated controls. The strain used in this assay is sgs1 mgt1

[1] = at 5.0 µM (retest, dose inferred, filed as 0.5)
[2] = at 50.0 µM (retest, dose inferred, filed as 5.0)

| SMILES | growth inhibition [1] | growth inhibition [2] | growth inhibition (at 50.0 µM) |
| --- | --- | --- | --- |
| CC(C)C12C=C3CCC4C(C)(C(=O)O)CCCC4(C)C3(CC1)OO2 (stereo unspecified) | 7% | 90% (active) | 97.6% (active) |
| CC(=O)[CH-]C(C)=O.CC(=O)[CH-]C(C)=O.N=CC=N.[Sn+2] | 98% (active) | 99% (active) | 94.2% (active) |
| CC1Oc2cc3c(-c4c(O)cc(O)c5c(O)c6c(cc45)OC(C)C(C)C6=O)c(O)cc(O)c3c(O)c2C(=O)C1C (stereo unspecified) | -2% | 86% (active) | 83% (active) |
| O=[N+]([O-])c1cc(Cl)ccc1S(=O)(=O)F | 99% (active) | 99% (active) | 99.5% (active) |
| CCC[CH2][Sn]1([CH2]CCC)[O]CC(Cc2ccccc2)[O]1 (stereo unspecified) | 54% | 98% (active) | 86.9% (active) |
| O=[N+]([O-])/C=C/c1ccccc1Cl | 67% | 98% (active) | 93.3% (active) |
| COC(=O)C1=C(C(=O)OC)C2(C)OC1c1ccccc12 (stereo unspecified) | 4% | 96% (active) | 98% (active) |
| O=C(c1ccccc1)c1c(CC(O)c2cccnc2)n(C(=O)c2ccccc2)c2ccccc12 (stereo unspecified) | 13% | 97% (active) | 90.7% (active) |
| C/C(=N/NC(N)=S)c1ccc(Cl)cc1 | 5% | 93% (active) | 94% (active) |
| CC(=O)c1cc(CN(CCCl)CCCl)c(O)c(CN(CCCl)CCCl)c1O | 10% | 34% | 96.2% (active) |
| c1cs[c]([Hg][c]2cccs2)c1 | 100% (active) | 97% (active) | 99.6% (active) |
| CC(=O)NC1C(O[C@H]2CC[C@@]3(C)C(CC[C@]4(C)C3CC=C3C5CC(C)(C)CC[C@]5(C(=O)O)CCC34C)C2(C)C)OC(CO)C(O)C1O (stereo partly specified) | 44% | 99% (active) | 90.2% (active) |
| COc1ccc(CN2CCCN(Cc3ccc(OC)cc3OC)C2c2ccc(N(CCCl)CCCl)cc2)c(OC)c1 | -5% | 42% | 60.8% |
| COc1cc2c(cc1OC)C13CCN4CC5=CCOC(CC(=O)O)C(C5CC41)C3N2 (stereo unspecified) | – | – | 47.1% and -32.6% |
| CC(N)CCc1ccccc1 (stereo unspecified) | – | – | -1.15% |
